{"source": "the supplement of paper PMC8728848", "experiment_in_all_cases": "glycan array binding signal (z-score within array); higher = stronger binding", "settings_in_all_cases": "glycan notation: IUPAC condensed, linker removed", "key": {"[1]": {"molecular_target": "Fuc(a1-2)Gal(b1-3)[Fuc(a1-4)]GlcNAc", "in_short": "(§1)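 Columns mapping to the same glycan were averaged after glycan names were converted to IUPAC-condensed notation. The data come from 3228 arrays in the Consortium for Functional Glycomics database, limited to those with an available protein sequence. Binding is reported as a within-array Z-score averaged across arrays of one protein sequence and across linkers.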"}, "Fuc(a1-2)[Gal(a1-3)]Gal": {"molecular_target": "Fuc(a1-2)[Gal(a1-3)]Gal", "in_short": "as §1"}, "[2]": {"molecular_target": "Fuc(a1-2)[Gal(a1-3)]Gal(b1-4)Glc", "in_short": "as §1"}, "[3]": {"molecular_target": "Fuc(a1-2)[GalNAc(a1-3)]Gal(b1-3)GalNAc(a1-3)[Fuc(a1-2)]Gal(b1-4)GlcNAc", "in_short": "as §1"}, "[4]": {"molecular_target": "Fuc(a1-2)[GalNAc(a1-3)]Gal(b1-3)GalNAc(b1-3)Gal(a1-4)Gal(b1-4)Glc", "in_short": "as §1"}, "[5]": {"molecular_target": "Fuc(a1-2)[GalNAc(a1-3)]Gal(b1-3)GlcNAc(b1-2)Man(a1-3)[Fuc(a1-2)[GalNAc(a1-3)]Gal(b1-3)GlcNAc(b1-2)Man(a1-6)]Man(b1-4)GlcNAc(b1-4)[Fuc(a1-6)]GlcNAc", "in_short": "as §1"}, "[6]": {"molecular_target": "Fuc(a1-2)[GalNAc(a1-3)]Gal(b1-4)GlcNAc(b1-6)GalNAc", "in_short": "as §1"}, "Gal(a1-3)Gal(b1-3)GlcNAc": {"molecular_target": "Gal(a1-3)Gal(b1-3)GlcNAc", "in_short": "as §1"}, "Gal(a1-3)Gal(b1-4)Glc": {"molecular_target": "Gal(a1-3)Gal(b1-4)Glc", "in_short": "as §1"}, "[7]": {"molecular_target": "Gal(a1-3)Gal(b1-4)GlcNAc(b1-2)Man(a1-3)[Gal(a1-3)Gal(b1-4)GlcNAc(b1-2)Man(a1-6)]Man(b1-4)GlcNAc(b1-4)GlcNAc", "in_short": "as §1"}, "[8]": {"molecular_target": "Gal(a1-3)Gal(b1-4)[Fuc(a1-3)]GlcNAc(b1-2)Man(a1-3)[Gal(a1-3)Gal(b1-4)[Fuc(a1-3)]GlcNAc(b1-2)Man(a1-6)]Man(b1-4)GlcNAc(b1-4)GlcNAc", "in_short": "as §1"}, "Gal(a1-3)GalNAc": {"molecular_target": "Gal(a1-3)GalNAc", "in_short": "as §1"}, "[9]": {"molecular_target": "Gal(a1-3)[Gal(a1-4)]Gal(b1-4)GlcNAc", "in_short": "as §1"}, "[10]": {"molecular_target": "Gal(a1-4)Gal(b1-4)GlcNAc(b1-2)Man(a1-3)[Gal(a1-4)Gal(b1-4)GlcNAc(b1-2)Man(a1-6)]Man(b1-4)GlcNAc(b1-4)GlcNAc", "in_short": "as §1"}, "[11]": {"molecular_target": "Gal(a1-4)Gal(b1-4)GlcNAc(b1-3)Gal(b1-4)Glc", "in_short": "as §1"}, "Gal(b1-3)Gal(b1-4)GlcNAc": {"molecular_target": "Gal(b1-3)Gal(b1-4)GlcNAc", "in_short": "as §1"}, "Gal(b1-3)GlcNAc": {"molecular_target": "Gal(b1-3)GlcNAc", "in_short": "as §1"}, "[12]": {"molecular_target": "Gal(b1-3)GlcNAc(b1-3)Gal(b1-4)GlcNAc", "in_short": "as §1"}, "[13]": {"molecular_target": "Gal(b1-3)GlcNAc(b1-3)Gal(b1-4)[Fuc(a1-3)]GlcNAc(b1-6)[Gal(b1-3)GlcNAc(b1-3)]Gal(b1-4)Glc", "in_short": "as §1"}, "[14]": {"molecular_target": "Gal(b1-3)[Fuc(a1-4)]GlcNAc(b1-2)Man(a1-3)[Gal(b1-3)[Fuc(a1-4)]GlcNAc(b1-2)Man(a1-6)]Man(b1-4)GlcNAc(b1-4)[Fuc(a1-6)]GlcNAc", "in_short": "as §1"}, "Gal(b1-4)Glc6S": {"molecular_target": "Gal(b1-4)Glc6S", "in_short": "as §1"}, "[15]": {"molecular_target": "Gal(b1-4)GlcNAc(a1-6)Gal(b1-4)GlcNAc", "in_short": "as §1"}, "[16]": {"molecular_target": "Gal(b1-4)GlcNAc(b1-2)Man(a1-3)[Gal(b1-4)GlcNAc(b1-2)Man(a1-6)]Man(b1-4)GlcNAc(b1-4)GlcNAc", "in_short": "as §1"}, "[17]": {"molecular_target": "Gal(b1-4)GlcNAc(b1-2)[Gal(b1-4)GlcNAc(b1-4)]Man(a1-3)[Gal(b1-4)GlcNAc(b1-2)[Gal(b1-4)GlcNAc(b1-6)]Man(a1-6)]Man(b1-4)GlcNAc(b1-4)GlcNAc", "in_short": "as §1"}, "[18]": {"molecular_target": "Gal(b1-4)GlcNAc(b1-3)Gal(b1-3)GalNAc", "in_short": "as §1"}, "[19]": {"molecular_target": "Gal(b1-4)GlcNAc(b1-3)Gal(b1-4)GlcNAc(b1-2)Man(a1-3)[Gal(b1-4)GlcNAc(b1-3)Gal(b1-4)GlcNAc(b1-2)Man(a1-6)]Man(b1-4)GlcNAc(b1-4)GlcNAc", "in_short": "as §1"}, "[20]": {"molecular_target": "Gal(b1-4)GlcNAc(b1-3)Gal(b1-4)GlcNAc(b1-2)[Gal(b1-4)GlcNAc(b1-3)Gal(b1-4)GlcNAc(b1-6)]Man(a1-6)[Gal(b1-4)GlcNAc(b1-3)Gal(b1-4)GlcNAc(b1-2)Man(a1-3)]Man(b1-4)GlcNAc(b1-4)[Fuc(a1-6)]GlcNAc", "in_short": "as §1"}}, "note": "Many of the other results were omitted from the sample, so the strongest signals are more common in it than they were.", "data": [{"binder": "PX14375C-bth-509-28-509 (Bacteroides thetaiotaomicron) (protein) RSPQGQFTEDDNPNALVNGKIYNVYTMMRSFDITAGTPAIAIHYLRSEDSEKGSIPSDGSDVAEMYDDFLYTPTNGLLGSYWGKNYAIIYQCNDILDAIAEKETAGQTETEDIINKGEASFFRAYCYFNLVRAFGEVPLVTYKINDASEANIPKTTADKIYEQIDTDLKTAEESLPETWSTEYTGRLTWGAARSLHARTYMMRSDWDNMYKASTDVINKGLYNLKTPYNEIFTDDGENSGGSIFELQCTATAALPQSDVIGSQFCEVQGVRGAGQWDLGWGWHMATQLMADAYETGDPRKNATLLYFRKTDDEPITPENTNEPYGESPISPAMGAYFNKKAYTDPALRKEYTNKGFWVNIRLIRYSDVVLMAAEAANEKNIPGEAVDYLEMVRARARGTNTNILPKITTNDQGELREAIRHERRVELGLEPDRFYDLVRWGIASEVLHAAGKVNYQDKNALLPLPQSEIDKSKGVLVQNPDY", "values": [{"measurement": "glycan array binding signal (z-score)", "setting": "[1]", "value": -0.397}, {"measurement": "glycan array binding signal (z-score)", "setting": "Fuc(a1-2)[Gal(a1-3)]Gal", "value": -0.193}, {"measurement": "glycan array binding signal (z-score)", "setting": "[2]", "value": 0.04}, {"measurement": "glycan array binding signal (z-score)", "setting": "[3]", "value": -0.112}, {"measurement": "glycan array binding signal (z-score)", "setting": "[4]", "value": -0.355}, {"measurement": "glycan array binding signal (z-score)", "setting": "[5]", "value": -0.19}, {"measurement": "glycan array binding signal (z-score)", "setting": "[6]", "value": 3.04}, {"measurement": "glycan array binding signal (z-score)", "setting": "Gal(a1-3)Gal(b1-3)GlcNAc", "value": -0.256}, {"measurement": "glycan array binding signal (z-score)", "setting": "Gal(a1-3)Gal(b1-4)Glc", "value": -0.196}, {"measurement": "glycan array binding signal (z-score)", "setting": "[7]", "value": 0.762}, {"measurement": "glycan array binding signal (z-score)", "setting": "[8]", "value": 1.41}, {"measurement": "glycan array binding signal (z-score)", "setting": "Gal(a1-3)GalNAc", "value": -0.254}, {"measurement": "glycan array binding signal (z-score)", "setting": "[9]", "value": 2.55}, {"measurement": "glycan array binding signal (z-score)", "setting": "[10]", "value": -0.374}, {"measurement": "glycan array binding signal (z-score)", "setting": "[11]", "value": -0.341}, {"measurement": "glycan array binding signal (z-score)", "setting": "Gal(b1-3)Gal(b1-4)GlcNAc", "value": -0.316}, {"measurement": "glycan array binding signal (z-score)", "setting": "Gal(b1-3)GlcNAc", "value": -0.186}, {"measurement": "glycan array binding signal (z-score)", "setting": "[12]", "value": -0.144}, {"measurement": "glycan array binding signal (z-score)", "setting": "[13]", "value": -0.581}, {"measurement": "glycan array binding signal (z-score)", "setting": "[14]", "value": 0.351}, {"measurement": "glycan array binding signal (z-score)", "setting": "Gal(b1-4)Glc6S", "value": 0.533}, {"measurement": "glycan array binding signal (z-score)", "setting": "[15]", "value": -0.071}, {"measurement": "glycan array binding signal (z-score)", "setting": "[16]", "value": 6.16}, {"measurement": "glycan array binding signal (z-score)", "setting": "[17]", "value": 1.28}, {"measurement": "glycan array binding signal (z-score)", "setting": "[18]", "value": -0.287}, {"measurement": "glycan array binding signal (z-score)", "setting": "[19]", "value": 4.35}, {"measurement": "glycan array binding signal (z-score)", "setting": "[20]", "value": 12.3}]}]}
